From PubChem
TrxR1 inh = rat TrxR1 inhibition; O89049; recombinant rTrxR1, NADPH fluorescence consumption, selenite substrate; Potency, µM (series often up to 114 µM), usual class: inhibitors; 1% of 390,000 active; AID 588453; also: nearly all actives have a fitted effect of over 65% in size
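Rat TrxR1 (90 nM in the dispensed reagent) was pre-reduced with 400 uM NADPH for 5 min at room temperature, then incubated with compound for 15 min. After 400 uM selenite was added, NADPH fluorescence (Ex 340/Em 450 nm) was followed for 8 min.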
KAT2A inh = blocks human GCN5L2 histone acetyltransferase. GCN5L2 HAT assay, ThioGlo1 CoA-SH fluorescence. 0.21% of 390,000 active. Potency, µM (top dose mostly 58.9 µM), hits mostly inhibitors. Q92830
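qHTS, 1536-well. 20nM enzyme, pH 7.5 HEPES/EDTA/Tween-20 buffer; 15 min compound preinc., RT. Start: 75uM H3(1-25), 70uM AcCoA, 50uM ThioGlo1. Read Ex340/Em540 at t=0 (autofluorescence flag) and t=20 min.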
VDR inhibitor = vitamin D3 receptor (human) inhibition; P11473; VDR-SRC2-3 peptide fluorescence polarization, 2 h; Potency, µM, hits mostly inhibitors; 0.93% of 400,000 active; AID 504847
Target sequence (P11473 whole entry, looked up): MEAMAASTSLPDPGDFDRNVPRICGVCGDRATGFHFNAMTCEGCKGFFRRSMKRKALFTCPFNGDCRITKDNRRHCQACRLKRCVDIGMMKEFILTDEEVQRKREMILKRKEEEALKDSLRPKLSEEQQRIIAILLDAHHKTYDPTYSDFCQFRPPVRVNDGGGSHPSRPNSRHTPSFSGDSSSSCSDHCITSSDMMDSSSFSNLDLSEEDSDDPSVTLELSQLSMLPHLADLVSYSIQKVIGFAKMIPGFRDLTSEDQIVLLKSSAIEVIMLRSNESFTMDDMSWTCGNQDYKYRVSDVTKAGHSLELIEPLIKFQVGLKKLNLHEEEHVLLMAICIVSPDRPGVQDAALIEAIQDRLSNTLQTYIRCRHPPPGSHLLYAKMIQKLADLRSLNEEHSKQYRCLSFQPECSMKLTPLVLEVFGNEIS
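VDR–SRC2-3 interaction, FP format. Cmpds 23 nl via pintool, brief spin, 2 h ambient incubation.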
TrxR1 substrate = is turned over as a substrate by rat TrxR1 | O89049 | purified TrxR1 substrate turnover, NADPH consumption readout | Potency, µM (top dose mostly 114 µM) | 0.01% of 390,000 active | AID 588456; also: nearly all actives have a fitted effect of over 50% in size
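Rat TrxR1, dispensed at 90 nM, was prereduced with 400 uM NADPH (final) for 5 min at ~22 deg C, then incubated with compound 15 min before 400 uM selenite. A first-read NADPH fluorescence drop versus no-compound background flagged substrates.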
VDR inh confirm = inhibits human vitamin D receptor, primary hit validation; Potency, µM, usual class: inhibitors; shares compounds with VDR inhibitor; 89% of 840 active; VDR-coactivator inhibition assay, qHTS confirmation; AID 602199
VDR FP fluor = blocks human VDR-coactivator binding in fluorescein assay; shares compounds with VDR inhibitor; VDR-coactivator binding, fluorescein fluorescence polarization; Potency, µM (highest dose often 57.1 µM), actives largely listed as inhibitors; 48% of 840 active; AID 602200
VDR bla reporter = inhibits human VDR in beta-lactamase reporter cells; shares compounds with VDR inhibitor; VDR beta-lactamase reporter cells, FRET ratio; cells co-treated with VDR agonist LG190178; Potency, µM (doses to about 46.1 µM), actives largely listed as inhibitors; 23% of 840 active
VDR cytotox = cytotoxic in counter-screen for VDR inhibitors. AID 602204. cytotoxicity counter-screen, cell viability, qHTS. Potency, µM (highest dose often 48.3 µM), usual class: cytotoxic. shares compounds with VDR inhibitor. 18% of 840 active; also: nearly all actives have a fitted effect of over 75% in size
A number is an active result; i = inactive; ? = inconclusive; nt = not tested or not shown; [ ] = another dose, or the depositor's remark. Shown are actives, neighbours in structure and some others; about 1.8% of the full set was active somewhere. Calls follow the shape of the dose curve; as a rule, active = well fitted curve in the direction sought with a large enough effect; inconclusive = small, poorly fitted or top-dose-only effect, or another doubt; inactive = no such curve, though single readings can be large; an effect the other way counts as inactive or inconclusive.

SMILES	TrxR1 inh	KAT2A inh	VDR inhibitor	TrxR1 substrate	VDR inh confirm	VDR FP fluor	VDR bla reporter	VDR cytotox
O=C(O)C1Nc2c(C(F)(F)F)ccc(Cl)c2C2C=CCC12 (configuration not stated)	?	i	?	i[2.29 µM]	nt	nt	nt	nt
O=S1(=O)CCO[C@H]2CCCC[C@@H]2N1Cc1ccccc1	i	nt	nt	i	nt	nt	nt	nt
O=C(/C=C/c1ccc(F)cc1)c1ccccc1Br	?	i	32µM	i	12	?	?	?
COC(=O)[C@H](CCSC)NC(=O)c1cc2c(cn1)[nH]c1ccccc12	i	?	25µM	i	7.5	?	i	i
CN(C)c1ccc(/C=C2\C=Cc3ccccc32)c(Cl)c1	i	nt	nt	i	nt	nt	nt	nt
N#CC1=C(Nc2ccccc2Cl)SC(c2ccccc2O)NC1=O (configuration not stated)	i[2.29 µM]	i	20µM	i	3.8	?	i	i
O=C(/C(=C/c1ccncc1)n1ccnc1)c1ccc(Cl)cc1Cl	?	i	79µM	i	13	13µM	i	i
CCOC(=O)c1[nH]c2c(c1Cc1ccccc1)C(=O)CC(c1ccc(Cl)cc1)C2 (configuration not stated)	i	i	i	i	nt	nt	nt	nt
COc1cc2nc(N(C)C)nc(NC3CCN(C)CC3)c2cc1OC	i	nt	nt	i	nt	nt	nt	nt
Nc1nc2c(s1)CCc1c-2cnn1-c1ccccc1	?	i	20µM	i	4.5	4µM	?	?
CCC1CCCCN1S(=O)(=O)c1ccc(NC(=O)c2nc(S(C)(=O)=O)ncc2Cl)cc1 (configuration not stated)	7.08µM	i	20µM	i	5.97	3.16µM	11.6µM	9.2µM
CCOC(=O)/C(C#N)=C1\C(=O)N(Cc2ccccc2)c2ccccc21	i	i	28.2µM	i	6.7	?	i	i
C[N+]1(CC2COC3(CCCCC3)O2)CCCCC1 (configuration not stated)	i	i	i	i	nt	nt	nt	nt
COc1ccc(NC(=O)c2ccc(N3CCOCC3)nc2)cc1	i	i	i	i	nt	nt	nt	nt
c1ccc(OCc2nn3c(Cn4nnc5ccccc54)nnc3s2)cc1	i	i	?	i	22	8.9µM	i	i
CCOC(=O)c1c(NC(=O)CSc2nnnn2-c2ccc(OC)cc2)sc(C)c1C	i	?	18µM	i	?	?	i	i
O=C(c1cccs1)c1no[n+]([O-])c1C(=O)c1cccs1	0.71µM	i	45µM	i	6.3	3.5µM	2.6µM	3µM
CCOc1cc(/C=C2/C(=O)ON=C2C)ccc1O	?	i	?	i	nt	nt	nt	nt
O=[N+]([O-])c1ccc2c(c1)/C(=C/c1ccc(C=S)cc1)C=C2	?	nt	nt	i	nt	nt	nt	nt
O=C(O)c1ccc(COc2c(F)c(F)cc(F)c2F)cc1	i	i	i	i	nt	nt	nt	nt
O=C(NCc1cccnc1)/C(=C\c1ccc(-c2ccc(Cl)c(Cl)c2)o1)S(=O)(=O)c1ccccc1	?	i	40µM	i	15	?	12µM	15µM
COc1ccccc1NS(=O)(=O)c1cc(NC(=O)c2cccs2)ccc1N1CCCC1	i	i	22µM	i	6	?	i	i
O=C1/C(=C/c2ccccn2)COc2ccccc21	22µM	i	?	i	13	22µM	?	i
O=C(/C=C/c1cn(-c2ccccc2)nc1-c1cccnc1)N1CCCC1	i	i	i	i	nt	nt	nt	nt
O=C(O)CSc1cc(NS(=O)(=O)c2cccc([N+](=O)[O-])c2)c2ccccc2c1O	i	i	?	?	5	2.5µM	?	?
CCCCOc1ccc(C(=O)NCC(c2ccc(Cl)cc2)N2CCOCC2)cc1 (configuration not stated)	i	i	i	i	nt	nt	nt	nt
